This is a sample that favours compounds with a hit; in the whole collection about 1.5% have one here.
IDE cell activ: human IDE activators in live cells, primary screen, fluorescence polarization, HEK cells, FAbeta-B substrate. Insulin-degrading enzyme (Homo sapiens), P14735. FAbeta-B cleavage; 0% vehicle, 100% cell-free pure enzyme wells. activation, % at 5.96 µM. 0.073% of 340,000 active;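 active = activation above the mean of all tested compounds plus 3 SD, set per screening campaign, cut at about 17% in these data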
Target sequence (P14735 whole entry, looked up): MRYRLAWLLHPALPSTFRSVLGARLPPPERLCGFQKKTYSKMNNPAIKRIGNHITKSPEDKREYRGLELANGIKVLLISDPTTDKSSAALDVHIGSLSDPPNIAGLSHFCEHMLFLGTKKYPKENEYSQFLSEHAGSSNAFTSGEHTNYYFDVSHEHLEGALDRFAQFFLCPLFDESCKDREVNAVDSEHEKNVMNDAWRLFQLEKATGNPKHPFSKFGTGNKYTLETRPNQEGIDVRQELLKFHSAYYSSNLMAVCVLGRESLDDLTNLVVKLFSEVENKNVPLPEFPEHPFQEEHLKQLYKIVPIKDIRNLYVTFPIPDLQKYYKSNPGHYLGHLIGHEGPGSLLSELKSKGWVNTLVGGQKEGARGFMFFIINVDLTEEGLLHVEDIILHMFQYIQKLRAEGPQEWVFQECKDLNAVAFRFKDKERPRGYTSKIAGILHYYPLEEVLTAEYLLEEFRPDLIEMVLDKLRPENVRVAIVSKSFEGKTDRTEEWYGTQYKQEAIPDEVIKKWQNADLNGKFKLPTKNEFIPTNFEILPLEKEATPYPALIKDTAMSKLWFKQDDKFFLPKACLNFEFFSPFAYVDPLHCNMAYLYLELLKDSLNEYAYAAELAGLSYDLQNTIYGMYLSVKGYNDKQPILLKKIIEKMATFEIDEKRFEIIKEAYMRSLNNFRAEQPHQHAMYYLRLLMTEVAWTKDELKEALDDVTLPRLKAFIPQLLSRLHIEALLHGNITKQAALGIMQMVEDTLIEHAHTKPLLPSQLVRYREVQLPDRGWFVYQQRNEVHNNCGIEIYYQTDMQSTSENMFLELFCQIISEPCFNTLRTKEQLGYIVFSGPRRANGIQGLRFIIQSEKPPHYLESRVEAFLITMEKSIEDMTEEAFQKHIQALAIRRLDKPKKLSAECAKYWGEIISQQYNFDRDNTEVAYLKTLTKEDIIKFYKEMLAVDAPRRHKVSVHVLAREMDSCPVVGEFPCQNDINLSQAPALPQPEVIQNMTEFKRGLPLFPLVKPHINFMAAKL
cardiac RTF act: cardiac RTF calcium sensitivity activators, primary screen, biochemical, IANBD-TnC fluorescence, EC20 calcium. IANBD-labeled TnC RTF fluorescence at EC20 calcium; 0% EC20 calcium, 100% full calcium. AID 493008, 2010. activation, % at 7.2 µM. 0.24% of 340,000 active;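 active = activation above the mean over all tested compounds plus 3 SD, cut at about 30% in these data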;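 also: rise in fluorescence read as greater calcium sensitivity of cardiac thin filaments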
CRFBP-R2 agonist: agonists of CRF-BP/CRF-R2 complex, primary screen, cell-based, HEK293, calcium dye fluorescence, uHTS; CRF-binding protein / CRF receptor 2 complex (human); AID 588473, 2011; activation, % at 13.2 µM; calcium dye fluorescence (FLIPR); percent of saturating CRF peptide response; 0.46% of 350,000 active;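 active = activation of at least 50%, plus an integration ratio under a set limit after plate pattern correction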;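 also: plate controls were neutral control wells without compound for no effect and CRF at EC100 for full effect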
RTF Ca sens inh: cardiac RTF calcium sensitivity inhibitors, primary screen, biochemical, IANBD-TnC fluorescence, EC70 calcium | IANBD-labeled cardiac RTF, Ca2+ fluorescence | Troponin I, cardiac muscle (Homo sapiens) + Troponin T, cardiac muscle (Homo sapiens) + … | 0.12% of 340,000 active | inhibition, % at 7.15 µM;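 active = inhibition above the mean inhibition of all tested compounds plus 3 SD, cut at about 17% in these data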;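 also: assay run at fixed EC70 calcium of 1.6 mM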
IDE inh: human IDE inhibitors in live cells, primary screen, fluorescence polarization, HEK cells, FAbetaB substrate; inhibition, % at 5.59 µM; 0.41% of 320,000 active; FAbetaB cleavage;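 active = percent inhibition above the average of all tested compounds plus 3 SD, set per screening campaign, cut at about 16% in these data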;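 also: IDE supplied by intact live HEK cells; FP after avidin binding of uncleaved biotin substrate so inhibition keeps polarization high; 0% = DMSO wells and 100% = 60 µM reference IDE inhibitor Ii1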
TPT1 inh: Candida albicans TPT1 enzyme inhibitors, primary screen, biochemical, fluorescence polarization. tRNA 2'-phosphotransferase TPT1 (Candida albicans SC5314). recombinant caTPT1, FP RNA substrate dephosphorylation. inhibition, % at 5 µM. 0.81% of 300,000 active;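 active = inhibition above the mean of all tested compounds plus 3 SD, set per screening campaign, cut at about 24% in these data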;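 also: plate controls were DMSO alone for no effect and ferristatin control at 100 nM for full effect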
TPT1 inh confirm: Candida albicans TPT1 inhibitors, confirmation, biochemical, fluorescence polarization, triplicate; shares compounds with TPT1 inh; recombinant caTPT1, RNase T1 coupled; inhibition, % at 5 µM; 74% of 2,400 active; AID 2149, 2009;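 active = inhibition above the primary screen limit, the mean inhibition of all tested compounds plus 3 SD, cut at about 25% in these data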
RNase T1 counter: RNase T1 inhibitors, counter-screen for TPT1 inhibitor project, biochemical, fluorescence polarization; shares compounds with TPT1 inh; RNase T1 cleavage, 1536-well; inhibition, % at 5 µM; 83% of 2,400 active;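 active = inhibition above the solvent-only control well mean plus 3 SD, limit set per screening run, cut at about 23% in these data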;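 also: plate controls were DMSO wells with enzyme for no effect and wells without RNase T1 for full effect; inhibitors block cleavage so intact labeled substrate keeps polarization high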
An asterisk follows results filed as active; / = not tested or not shown; + = active, no number.

SMILES | IDE cell activ | cardiac RTF act | CRFBP-R2 agonist | RTF Ca sens inh | IDE inh | TPT1 inh | TPT1 inh confirm | RNase T1 counter
N#Cc1ccc(COc2cccc3cccnc23)cc1 | 3 | -4 | -1 | -44 | -3 | -5 | / | /
Cc1sc(NC(=O)C2CCCCC2C(=O)O)c(C(N)=O)c1-c1ccccc1 (stereo not given) | 1 | 12 | -1 | -1 | 6 | -3 | / | /
COC(=O)C(C)n1nnc2sc(-c3ccccc3)cc2c1=O (stereo not given) | -1 | 5 | -2 | -3 | 1 | 26* | 27* | 33*
CC1C(=O)N(Cc2cn(Cc3ccco3)nn2)CCS(=O)(=O)N1Cc1ccc(-c2ccc(Cl)c(Cl)c2)cc1 (stereo not given) | / | / | -2 | / | / | / | / | /
CC(=O)c1c(C)[nH]c(C(=O)CSc2nc3ccccc3c(=O)n2CCCN2CCOCC2)c1C | 2 | 0 | -1 | -3 | 10 | 3 | / | /
Cc1c(NC(=S)NC(=O)c2cc3ccccc3o2)c(=O)n(-c2ccccc2)n1C | 2 | 7 | 0 | 2 | -1 | -3 | / | /
O=C1c2ccccc2CCC12OC2c1ccc([N+](=O)[O-])cc1 (stereo not given) | / | / | -1 | / | / | / | / | /
COc1ccc(N2CCN(C(=O)c3ccc4c(c3)NC(=O)C(CSCc3ccc(C)cc3)N4)CC2)cc1 (stereo not given) | / | / | / | / | 2 | 92* | 22 | 34*
O=C(/C=C/N1CCOCC1)c1coc2ccccc12 | 7 | -1 | -1 | 0 | 7 | 26* | 1 | 14
COc1ccc(N=Cc2c(O)ccc3ccccc23)cc1 | 3 | 11 | 13 | -7 | 3 | 112* | 90* | 110*
O=C(Nc1ccc(C(=O)O)cc1)Nc1ccc([N+](=O)[O-])cc1 | 0 | -2 | 0 | -6 | -3 | 1 | / | /
N#CCCN(Cc1ccccc1)C(=O)CCC(=O)c1ccc(F)cc1 | / | / | -1 | / | / | / | / | /
Cc1ccc(C2=NC(=O)/C(=C/c3cc(O)c(O)c(Br)c3)S2)cc1 | -4 | -22 | 0 | 15 | / | / | / | /
CSc1nsc(/C=C/Nc2cccc(Cl)c2)c1C#N | -4 | 3 | -1 | -18 | 0 | 36* | 26* | 34*
CCCN1C(=O)S/C(=C\c2ccc(N3CCOCC3)o2)C1=O | -79 | 171* | 29 | -98 | 0 | + | 188* | 169*
O=C(CSc1nnc2ccccn12)Nc1ccccc1C(=O)O | -6 | 0 | -1 | 2 | 9 | -7 | / | /
CCC1C/C(=C\c2cc(OC)c(OC)cc2OC)C(=O)/C(=C/c2cc(OC)c(OC)cc2OC)C1 (stereo not given) | -7 | 21 | 24 | -22 | 8 | 64* | 88* | 97*
Cc1ccc(S(=O)(=O)CCSc2nc(C)cc(C(F)(F)F)c2C#N)cc1 | -2 | 9 | 18 | -16 | -3 | 40* | 58* | 69*
CN(c1ccccc1)S(=O)(=O)c1cccc(NC(=O)CN2CCCc3ccccc32)c1 | 8 | 1 | 3 | -1 | -2 | 37* | 25* | 37*
Nc1nonc1C(=O)N/N=C/c1cc(Br)ccc1O | / | / | 56* | / | -6 | 33* | 30* | 38*
O=C(/C=C\Nc1ccc2c(c1)OCO2)c1ccc(Cl)s1 | -3 | 10 | 2 | -12 | -7 | 25* | 39* | 49*
O=C(O)c1ccc(N2C(=O)/C(=C/C=C/c3ccccc3)SC2=S)cc1 | 2 | -6 | -3 | 2 | -1 | 5 | / | /
O=c1oc2ccccc2c2oc3cc(O)c(O)cc3c12 | -3 | -5 | -7 | -6 | -4 | -4 | / | /
O=c1c2c3c(sc2ncn1Cc1ccc(F)cc1)CCC3 | -2 | -1 | 2 | -18 | 1 | 27* | 26* | 34*
O=C(Nc1sccc1C(=O)NCc1ccco1)c1cccnc1 | 1 | 0 | 0 | -4 | 1 | 24* | 42* | 56*
SMILES | IDE cell activ | cardiac RTF act | CRFBP-R2 agonist | RTF Ca sens inh | IDE inh | TPT1 inh | TPT1 inh confirm | RNase T1 counter
Cn1cccc1/C=C1\SC(=S)N(Nc2ccccc2)C1=O | -7 | 13 | 3 | -13 | 3 | 42* | 72* | 87*
NS(=O)(=O)c1cccc(NC(=O)COC(=O)CCC2CCCC2)c1 | 6 | 0 | 0 | -6 | -7 | / | / | /
CCNc1ccc(Br)cc(C(=O)/C=C/c2ccc(Cl)cc2)c1=O | -2 | -16 | 7 | -8 | 2 | 64* | 46* | 71*
CC(C)C(C(=O)O)N1C(=O)/C(=C/c2cccn2C)SC1=S (stereo not given) | -11 | 18 | 7 | -34 | 7 | 106* | 125* | 134*
O=C(CCCCl)NC1=NN(c2ccccc2)C(=O)C1 | -1 | 1 | -2 | -11 | 4 | 35* | 7 | 8
COc1cccc(CN(C)C(=O)c2cccc(S(=O)(=O)Nc3cccc(C)c3)c2)c1OC | 2 | -3 | -1 | -4 | / | / | / | /
O=C(Cn1cc(C(=O)COc2ccccc2)c2ccccc21)NCc1ccco1 | 0 | 5 | 1 | -7 | 0 | 34* | 26* | 38*
OC(Cc1ccnc2ccccc12)C(Cl)(Cl)Cl (stereo not given) | 3 | 10 | -1 | 4 | / | / | / | /
Cc1ccc(NC(=O)N/C=C/c2ccco2)cc1C | 6 | 6 | -1 | -9 | 4 | 24* | 61* | 73*
NS(=O)(=O)c1cc2c(cc1Cl)NC(Cc1ccccc1)NS2(=O)=O (stereo not given) | 4 | -1 | -1 | -2 | 0 | 43* | 5 | 12
O=c1[nH]c2ccccc2nc1/C=C(\O)C1CC1 | 1 | 4 | -1 | -15 | 1 | 27* | 4 | 8
CCC(C)c1ccccc1N1CC(C(=O)NCCc2ccc(OC)c(OC)c2)CC1=O (stereo not given) | 1 | 4 | 0 | -16 | -1 | -1 | / | /
